According to the supplement of paper PMC3334620:
In all, about 33,000 sequences were measured (“E-score (-0.5 to 0.5)”: median about -0.035, highest 2% from about 0.35 on). The sample as a whole holds a higher share of the highest values than the screen did.

Target: T1, Pdr3 (UniProt P33200)
T1 sequence: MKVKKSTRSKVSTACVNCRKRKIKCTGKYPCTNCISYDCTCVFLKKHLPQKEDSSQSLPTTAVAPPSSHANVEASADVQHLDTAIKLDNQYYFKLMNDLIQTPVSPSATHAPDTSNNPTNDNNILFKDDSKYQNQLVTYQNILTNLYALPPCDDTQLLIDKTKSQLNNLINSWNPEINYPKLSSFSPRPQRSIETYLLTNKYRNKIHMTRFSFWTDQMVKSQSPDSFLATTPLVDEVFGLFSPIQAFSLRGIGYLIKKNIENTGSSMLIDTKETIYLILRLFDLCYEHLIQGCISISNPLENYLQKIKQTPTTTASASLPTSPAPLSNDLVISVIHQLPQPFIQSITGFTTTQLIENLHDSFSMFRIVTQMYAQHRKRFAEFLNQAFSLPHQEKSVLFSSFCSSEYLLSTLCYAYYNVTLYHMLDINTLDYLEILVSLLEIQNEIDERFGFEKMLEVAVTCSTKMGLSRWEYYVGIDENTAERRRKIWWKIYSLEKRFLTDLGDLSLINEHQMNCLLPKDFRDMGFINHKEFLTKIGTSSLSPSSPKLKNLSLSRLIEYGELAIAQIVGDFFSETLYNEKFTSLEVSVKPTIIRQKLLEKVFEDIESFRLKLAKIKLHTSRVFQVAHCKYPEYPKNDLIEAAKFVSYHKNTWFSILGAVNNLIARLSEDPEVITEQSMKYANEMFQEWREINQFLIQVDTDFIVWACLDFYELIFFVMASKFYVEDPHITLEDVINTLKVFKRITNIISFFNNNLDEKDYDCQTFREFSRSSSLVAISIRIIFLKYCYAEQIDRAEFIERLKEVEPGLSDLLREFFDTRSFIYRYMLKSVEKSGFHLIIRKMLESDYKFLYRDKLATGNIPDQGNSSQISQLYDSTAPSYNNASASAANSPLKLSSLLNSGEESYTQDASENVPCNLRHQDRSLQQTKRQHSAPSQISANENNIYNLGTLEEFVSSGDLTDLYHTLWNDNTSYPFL
Assay: PBM E-score (8-mer binding enrichment) (E-score (-0.5 to 0.5)); higher = stronger / more preferred TF binding
Conditions: protein concentration: 200 nM; construct: GST-full length
Procedure: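 Universal 'all 10-mer' protein binding microarrays (Agilent AMADID 015681) probed with GST-tagged S. cerevisiae TFs (full-length or DBD) made by in vitro transcription/translation (PURExpress), about 100-200 nM. Bound TF was detected with fluorescent anti-GST. Each ungapped 8-mer (which stands for itself and its reverse complement) is scored by the PBM enrichment score (E-score), a modified Wilcoxon-Mann-Whitney statistic from -0.5 to +0.5, computed with the Universal PBM Analysis Suite. Scale: above 0.35 generally sequence-specific binding.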

Sequence | PBM E-score
GATTCCGA | 0.454
ATCCGGGA | 0.313
CCCTTCCC | 0.0658
AGCCTAAT | -0.208
GGTTCTGA | -0.109
AGCCCGCG | 0.381
ACGGAACC | 0.487
CTCGGGAA | 0.301
ACCCAGTC | -0.0225
GAACCCTA | -0.0298
CGGGATCC | 0.417
ATCCGTGA | 0.306
CTTTCCCA | 0.0901
GTCGGCGA | -0.0361
GGATACCA | 0.212
AGGCAGCC | 0.0506
GCGGCTTA | -0.0127
CCTGGGAA | -0.0887
CGGGAAGC | 0.282
GTTCCGCA | 0.462
CGCGCGGA | 0.383
GACGCTAA | -0.213
ACCGGGCA | 0.102
ATGCTACA | -0.24
ACCCCCGG | 0.17

Sequence | PBM E-score
CCTTTAGA | -0.22
CGCTATCC | 0.158
ACCGGAAG | 0.42
AAGGAACC | 0.217
TCTCGGCA | 0.217
TAGGCTAA | -0.288
CGGAAGAC | 0.393
CGGATCCG | 0.489
AAAGACTA | -0.113
GAGTGCTA | -0.0621
CATTCCAA | -0.102
GGCGGGGA | 0.292
CATGAAGC | 0.058
CCCCGCAG | 0.225
CCGTGTCA | 0.24
AATTCGGA | 0.365
ATAAGCTC | 0.042
CGGGACAC | 0.245
AGGAACGA | -0.1
CGGGGATC | 0.28
AATTCCGG | 0.449
GCTCCGCA | 0.178
TGGAAAAA | 0.0433
GGCCTTCA | 0.0249
ACGCGGGC | 0.17

Sequence | PBM E-score
GGCGGTTA | 0.0539
CCCGCTCG | 0.133
ATTAGCAG | -0.0762
AGTCGGCC | 0.13
CTCCCCGC | 0.34
TACTGATA | 0.0935
GGACGGTA | 0.118
ACACAAGC | 0.0653
TTCAGAAA | -0.195
CGCCGTCC | 0.115
CCGGGTTA | 0.353
AATTCGAA | -0.148
CGCCGGAG | 0.299
AAGCCGGA | 0.392
AATCGGAC | 0.212
CCCGGGCA | 0.375
GGGGTCCA | -0.138
ACTTTGCA | 0.00219
CGGGGGCC | 0.142
GCGGCGCC | 0.353
AGCCCAAT | -0.194
GGCACTAA | 0.156
CAATCCGG | 0.394
GGGAAAAC | 0.0253
CGGGAACA | 0.358

Sequence | PBM E-score
CCCGGATC | 0.419
AATCCCGC | 0.333
CGGGGAAC | 0.258
ATCCCGGA | 0.417
CACCCGCA | 0.115
ATACGGAA | 0.439
GACGCCTA | -0.228
ACCGGATG | 0.249
AGCTGTCC | -0.116
TCGTACGA | -0.293
CTGGATCC | 0.285
ACACAGTC | -0.0508
AGGCACGC | 0.049
CAGAAGGC | 0.0006
ACGGAAAT | 0.452
ATGATCTA | 0.0443
AATCCGGC | 0.302
CGTTCGGA | 0.414
AACGGACT | 0.0833
AGGAAATC | 0.0849
AGGGGAAC | -0.0871
CGGATCAA | 0.356
AGGTTAGA | -0.00179
CGGGCGTA | 0.0837
ACGGCACC | -0.0873

Sequence | PBM E-score
CTTATCCA | -0.00809
TACTCAGA | -0.0418
CGGAAACC | 0.425
CGGCGCCA | 0.171
AGATTCCT | -0.088
GACCGGAA | 0.401
CGGCGCGC | 0.245
GCGCGGCA | 0.237
GGACCGCA | 0.243
TGGATACA | -0.189
ACTTCCCG | 0.291
CGCGAAAA | 0.096
AATTTTAG | -0.194
CCCGCGCA | 0.288
CGCAGAAG | -0.09
GTCCGGAA | 0.457
ACCGCCCC | 0.148
AATCAACT | 0.0921
AATCCCGT | 0.409
AGACGGAT | 0.249
TATCGGGA | 0.228
CATGAACG | -0.0457
CGATTTCA | -0.0484
CCCTCCGG | 0.265
CTCGCGAC | 0.0674

Sequence | PBM E-score
GACCTACC | 0.0277
GGATAAAC | 0.195
GCTTCCTA | -0.205
CTACTGTA | -0.136
CGGGCGGC | 0.291
CATGGAAC | -0.0483
CCGTCCCG | 0.371
AACGGACA | 0.363
ATTCCGCA | 0.379
ACCGCCCG | 0.227
AGGAAGTA | 0.0507
ACATCCGA | 0.259
CCTCGGAA | 0.442
ATTCCCTA | 0.0152
ATTCCGTC | 0.42
GCTACTAC | 0.146
ACCCGCCG | 0.388
AGGAAACG | -0.0809
ATGTCCGG | 0.375
ATGCGAAG | -0.0662
AAACCTCA | 0.109
ACGGAAGC | 0.427
ATTTTGGC | 0.16
CGTTAAGA | -0.136
CTTCACAC | -0.201

Sequence | PBM E-score
CCTCTAAC | -0.199
AAACTGGC | -0.0559
GCCCCGGC | 0.163
ACGTCAGG | -0.326
ATCGGAAT | 0.43
GCCGGGAC | 0.316
AGAGGCCG | -0.105
CCACGGGG | 0.335
AAATGATG | 0.133
GCTTCCAA | -0.143
AGCGGTAA | 0.045
TAGCCGAA | 0.0812
CCTGAAGA | -0.0192
GGTGCACC | -0.0384
CACAGAGG | -0.0837
GGCCCCGA | 0.181
TATTCTAA | 0.0298
CGAAATAG | 0.0496
CCGGCACG | 0.279
TCCACGCA | -0.174
CGTAACAC | -0.0629
GCGATTCC | 0.34
CGGATAAC | 0.333
ACCGCCGA | 0.103
TATCACGA | -0.126

Sequence | PBM E-score
CGCACCAG | 0.133
AGCCTTTA | -0.193
ATGCTCTC | -0.108
GCGGGATA | 0.322
ATCGGGAA | 0.279
GTCCGTTA | 0.321
GTTCCGAA | 0.471
CCCGCAGA | 0.235
ATTTCCTG | 0.0852
ACTAGAGG | -0.161
CCGCCGCC | 0.244
AAACCATT | -0.226
CTAGGTTC | 0.154
ATGAAGGG | -0.171
AAAGTCTC | -0.186
CGCCAGTA | 0.00965
CTGTTCCC | 0.0618
GCCCCAGC | 0.0198
GCCGGGAA | 0.304
ATTCCGCG | 0.479
CCGTACGA | 0.00505
CACTCGCG | 0.0224
CCGCCGGC | 0.401
AGAGGGGC | -0.138
AACGCGGA | 0.358

Sequence | PBM E-score
ATGCGCGA | 0.0846
AGGCGAAC | -0.114
GTACCGTA | 0.029
CTGGGAAG | -0.176
GAAAGCCC | 0.201
ATGCTATA | -0.21
ATCTCCTA | -0.245
ATTGCGAA | -0.0818
CGCGGTCC | 0.384
TCTCTACA | -0.249
AGGAATTC | -0.00951
CGCGGACG | 0.342
TACCGGGA | 0.347
CCGGGCAC | 0.364
CATCCCAG | -0.106
ACCTGACT | -0.131
ACCCTCGG | 0.156
AGGGTTCC | 0.249
GCTACCAC | -0.16
